This note sets out measurements from PubChem BioAssay (NCATS).

Molecules are shown by their SMILES. Results filed as inconclusive are left out. Entries that show only a call come without a potency. The source made the active and inactive calls. Calls come from the whole dose curve; as a rule, active = well fitted inhibition curve with a large enough effect; inconclusive = small, poorly fitted or top-dose-only effect; inactive = flat fitted curve, though single readings scatter.
Potency is the fitted concentration of half-maximal effect.

The assay in a line: Primary qHTS for inhibitors of nuclear receptor binding SET domain protein 2 (NSD2) in an isogenic RCH-ACV NSD2 p.E1099K mutant (9B) (AID 1645876). Note: nearly all actives have a fitted effect of over 70% in size. Conditions: RCH-ACV (leukaemia line) NSD2 E1099K (9B) viability, CellTiter-Glo, 72 h; series mostly up to 44.9 µM. (Quantitative high-throughput screening tests each substance at several concentrations.)
Turning to `CCOc1ccc(Cc2cc([C@@H]3O[C@H](CO)[C@@H](O)[C@H](O)[C@H]3O)ccc2Cl)cc1`, the Potency entry was “inactive”.
To `COC(=O)[C@H]1[C@@H](O)[C@@]2(O)c3c(OC)cc(O[C@@H]4O[C@@H]([C@@H](O)CO)CO[C@H]4OC)cc3O[C@@]2(c2ccc(OC)cc2)[C@@H]1c1ccccc1` belongs 4.68 µM (active).
In the case of `O=C(NCc1ccc(S(=O)(=O)c2cccc(C(F)(F)F)c2)cc1)c1cnc2[nH]ncc2c1` it was 0.0132 µM (active).
In the case of `COC[C@@H](c1ccc(C(F)(F)F)cc1)N1CCN(C2(C)CCN(C(=O)c3c(C)ncnc3C)CC2)C[C@@H]1C` it was “inactive”; in that of `Cc1c(F)cccc1NC(=O)Nc1ccc(Cl)c(S(=O)(=O)[C@H]2CCCNC2)c1O`, “inactive”; in that of `Cc1ccc(-c2nc(N)nc3c2nnn3Cc2cccc(CO[C@H]3CCOC3)n2)o1`, “inactive”.
`CCNC(=O)Nc1ccc(Oc2ncnc(N)c2/C=N/OC)cc1Cl`: the Potency is 20.9 µM (active).
In the case of `COc1cccc(-c2c(C)n(Cc3c(F)cccc3C(F)(F)F)c(=O)n(C[C@H](NCCCC(=O)O)c3ccccc3)c2=O)c1F` it was “inactive”; in that of `C=CC(=O)N1CCC(CNc2ncnc(N)c2-c2ccc(Oc3ccccc3)cc2)CC1`, 16.6 µM (active); in that of `O=C1CC[C@H](N2Cc3c(OCc4ccc(CN5CCOCC5)cc4)cccc3C2=O)C(=O)N1`, 0.0166 µM (active).
To `C[C@@H]1C(=O)OC2[C@H](O)[C@]34[C@H]5C[C@@H](C(C)(C)C)[C@]36[C@@H](OC(=O)[C@@H]6O)O[C@@]4(C(=O)O5)[C@]21O` (stereo not given in full) belongs “inactive”; to `O=C(Nc1nccs1)C(c1cc(F)ccc1O)N1Cc2ccccc2C1=O` (stereo not given), “inactive”.
In the case of `C=CC(=O)N1CCC[C@H](n2c(=O)n(-c3ccc(Oc4ccccc4)cc3)c3c(N)ncnc32)C1` it was 2.09 µM (active); in that of `COc1cc(C(=O)NC(N)=Nc2ccc(C)c(NC(=O)c3ccc(-c4ccccc4)cc3)c2)cc(OC)c1OC`, 13.2 µM (active).
Take `COC(=O)C1=C(C)NC(c2ncc(F)cc2F)=N[C@H]1c1ccc(F)cc1Cl`: the Potency is 14.8 µM (active).
Regarding `COc1ccc(COc2ccc(Cc3cnc(N)nc3N)cc2OC)cc1`, the Potency entry is “inactive”.
To `CC1(C)C(N(O)C(=O)Nc2ccc(Cl)cc2)N(c2ccc(Cl)cc2)C(=O)N1CC(=O)N/N=C/C=C/c1ccc([N+](=O)[O-])o1` (stereo not given) belongs 7.42 µM (active); to `Cc1cc(-c2cnn3c(NCC4CC(C)(O)C4)cc(Oc4cccnc4)nc23)ccc1C(=O)NC1CC1` (stereo not given), 0.148 µM (active).
Regarding `Cn1c(-c2ccccc2C(F)(F)F)nnc1C12CCC(c3noc(C4CC(F)(F)C4)n3)(CC1)CC2`, the Potency entry was “inactive”.
In the case of `C[C@]12CC[C@H](O)CC1=CC[C@@H]1[C@@H]2CC[C@]2(C)C(c3cccnc3)=CC[C@@H]12` it was “inactive”; in that of `Cc1cc(C)cc(Oc2ccc(CNC(=O)[C@H](C)N)cc2C)c1`, 18.6 µM (active).
In the case of `Cn1cc(-c2nc(N[C@@H]3CCCC[C@@H]3N)c(F)c3c2C(=O)NC3)cn1` it was 0.662 µM (active).
With `CC[C@@]1(O)C(=O)OCc2c1cc1n(c2=O)Cc2c-1nc1ccccc1c2CCNC(C)C`, the Potency was 0.0042 µM (active).
To `c1ccc(CNCc2ccc(CN3CCCNCCNCCCNCC3)cc2)nc1` belongs “inactive”.
In the case of `CN1C(=O)N[C@H](Cc2c[nH]c3c(Cl)cccc23)C1=O` it was “inactive”.
Regarding `Cc1ccc(NS(=O)(=O)c2ccc3c(c2)C2C=CCC2C(c2ccc(C(=O)O)cc2)N3)cc1C` (stereo not given), the Potency entry was “inactive”.
In the case of `O=C(Nc1ccccc1)Nc1ccc(-c2ccc(C(=O)[C@@H]3CCC[C@H]3C(=O)O)cc2)cc1` it was “inactive”; in that of `CCS(=O)(=O)c1ccc2oc(-c3ccc4ccccc4c3)nc2c1`, “inactive”; in that of `C[C@]12CCC3=C4CCC(=O)C=C4CC[C@H]3[C@@H]1CC[C@@]2(O)CC#N`, “inactive”.
In the case of `CC(C)=CCC[C@](C)(O[C@@H]1O[C@H](CO[C@@H]2O[C@H](CO)[C@@H](O)[C@H](O)[C@H]2O)[C@@H](O)[C@H](O)[C@H]1O)[C@H]1CC[C@]2(C)[C@@H]1[C@H](O)C[C@@H]1[C@@]3(C)CC[C@H](O[C@@H]4O[C@H](CO)[C@@H](O)[C@H](O)[C@H]4O[C@@H]4O[C@H](CO)[C@@H](O)[C@H](O)[C@H]4O)C(C)(C)[C@@H]3CC[C@]12C` it was “inactive”; in that of `N=C1S/C(=C\c2ccc(-c3ccc4c(c3)C(=O)NC4=O)o2)C(=O)N1c1ccc(Br)cc1`, “inactive”; in that of `O=C(/C=C\n1cnc(-c2cc(C(F)(F)F)cc(C(F)(F)F)c2)n1)NNc1ccccn1`, 3.72 µM (active).
On to `C=CC(=O)Nc1cccc(Oc2nc(Nc3ccc(N4CCN(C)CC4)c(F)c3)nc3[nH]ccc23)c1`, for which the Potency is 1.48 µM (active).
In the case of `O=S(=O)(Nc1ccc(-c2cccnc2)c2cccnc12)c1cccc(C(F)(F)F)c1` it was 7.42 µM (active); in that of `CC(C)n1ncnc1-c1cn2c(n1)-c1ccc(O[C@@H](C)C(N)=O)cc1OCC2`, 0.934 µM (active).
`COc1ccc2[nH]c3c(c2c1)CCN[C@]31CS[C@@H]2c3c(OC(C)=O)c(C)c4c(c3[C@H](COC1=O)N1[C@@H]2[C@H]2c3c(cc(C)c(OC)c3O)C[C@@H]([C@@H]1O)N2C)OCO4`: the Potency was 0.0017 µM (active).
In the case of `COc1cc([C@@H]2c3cc4c(cc3[C@@H](O[C@@H]3O[C@@H]5CO[C@@H](c6cccs6)O[C@H]5[C@H](O)[C@H]3O)[C@H]3COC(=O)[C@H]23)OCO4)cc(OC)c1O` it was 0.0332 µM (active); in that of `C=C1CCC[C@]2(C)C=C3OC(=O)C(C)=C3C[C@@H]12`, “inactive”; in that of `COc1cc(C)[nH]c(=O)c1CN1CCc2c(Cl)cc([C@H](OC)C3COC3)c(Cl)c2C1=O`, “inactive”.
To `CC1=NN(c2ccc(C(=O)O)cc2)C(=O)/C1=C/c1ccc(-c2cc(C)c(C)cc2[N+](=O)[O-])o1` belongs “inactive”.
